Inconclusive results are not listed. Entries that show only a call come without a potency. Active and inactive are the calls of the source. Calls come from the whole dose curve.
Potency is the fitted concentration of half-maximal effect.

A short description of this test: Nuclear factor erythroid 2-related factor 2/antioxidant responsive element (Nrf2/ARE) small molecule agonists: luciferase reporter gene qHTS assay in human keratinocytes (AID 1919969). Note: nearly all actives have a fitted effect of over 35% in size. As to conditions: KeratinoSens HaCaT ARE-luciferase, luminescence, 24 h; series mostly up to 92.4 µM. An excerpt:
National Center for Advancing Translational Sciences [NCATS]
Division of Preclinical Innovation [DPI]
U.S. Environmental Protection Agency [EPA]
National Institutes of Environmental Health Sciences [NIEHS]
National Toxicology Program [NTP]
U.S. Food and Drug Administration [FDA]
Oxidative stress has been implicated in the pathogenesis of a variety of diseases ranging from cancer to neurodegeneration. The antioxidant response element (ARE) signaling pathway plays an important role in the amelioration of oxidative stress. The KeratinoSens (Givaudan, Switzerland) is an in vitro test method which quantifies luciferase induction as a measure of activation of Keap1-Nrf2-antioxidationt/electrophile response element (ARE) dependant pathway in HaCaT human keratinocytes stably transfected with a selectable plasmid. The KeratinoSens assay is a cell-based assay with a reporter cell line to detect potential skin sensitizers by their ability to induce the Nrf2/ARE-response. The activation of the report gene under culture conditions can be detected by ONE-Glo Luciferase Assay System (Promega, Madison, WI). This cell line has been used to screen the Tox21 10K compound library to identify agonists that induce oxidative stress. The cytotoxicity of the Tox21 compound library against the KS-ARE cell line was tested in parallel by measuring the cell viability using CellTiter- Fluor assay system (Promega, Madison, WI) in the same wells.
HaCaT derived cell line KeratinoSens were dispensed at 1,500 cells/5uL/well in 1536-well white wall/solid bottom plates using a Multidrop Combi (ThermoFisher Scientific, Waltham, MA) dispenser. After the assay plates were incubated at 37 C/5% CO2 for 5 h, 23 nL of compounds dissolved in DMSO, positive controls or DMSO only was transferred to the assay plate by a pintool workstation (Kalypsys, San Diego, CA). The plates were incubated at 37 C/5% CO2 for 23 h, followed by addition of 1uL/well of CellTiter-Fluor reagent into the assay plates using a Flying Reagent Dispenser (Aurora Discovery, San Diego, CA) for cell viability readout that measures cytotoxicity. After 1 h incubation at 37 C/5% CO2 the fluorescence intensity was measured using a ViewLux (PerkinElmer, Shelton, CT) plate reader. Then 4uL/well of One-Glo were added using a Flying Reagent Dispenser. After the plates were incubated at room temperature for 30 min, the luminescence intensity in the assay plates was measured using ViewLux plate reader.
Regarding `CC[C@]1(O)CC[C@H]2[C@@H]3CCC4=CCCC[C@@H]4[C@H]3CC[C@@]21C`, the Potency entry is “inactive”. With `CC(Cc1ccc(C(C)(C)C)cc1)CN1C[C@@H](C)O[C@@H](C)C1` (stereo not given in full), the Potency was 61.1 µM (active). For `CCOC(=O)C(Cl)C(C)=O` (stereo not given), the Potency result is “inactive”.

Turning to `CCC(CC)(CNC(=O)CCCO)c1cccc(OC)c1`, the Potency result was “inactive”. On to `O=C(OC1CCCCC1)c1ccccc1C(=O)OC1CCCCC1`, for which the Potency result is “inactive”.

`CSC(=O)c1c(C(F)F)nc(C(F)(F)F)c(C(=O)SC)c1CC(C)C`: the Potency is 24.2 µM (active). As for `O=[N+]([O-])c1ccc(Oc2ccc(C(F)(F)F)cc2[N+](=O)[O-])cc1`, the Potency is 48.6 µM (active). Consider `CCOC(=O)CC(=O)CCl`, for which the Potency was 68.6 µM (active). Regarding `COc1cccc([C@@]2(O)CCCC[C@@H]2CN(C)C)c1`, the Potency result was “inactive”. In the case of `c1cc[c]([Sb]([c]2ccccc2)[c]2ccccc2)cc1`, the Potency is 12.2 µM (active).

With `C=COC(C)=O`, the Potency result was “inactive”.

In the case of `CCOCn1c(-c2ccc(Cl)cc2)c(C#N)c(Br)c1C(F)(F)F`, the Potency is 24.3 µM (active). As for `CC(C)(C)OC(=O)c1ncn2c1[C@@H]1CCCN1C(=O)c1c(Br)cccc1-2`, the entry is “inactive”; as for `CC(C(O)c1ccccc1)N(C)C/C=C/c1ccccc1` (stereo not given), “inactive”. Take `N#CC(Br)(Br)C(N)=O`: the Potency entry was “inactive”. Turning to `CCN(CC)CCc1c[nH]c2ccccc12`, the Potency entry is “inactive”. Take `Oc1ccc(C(=C(Cl)Cl)c2ccc(O)cc2)cc1`: the Potency result is “inactive”. As for `O=C(CCCN1CCC(n2c(=O)[nH]c3ccccc32)CC1)c1ccc(F)cc1`, the Potency result is “inactive”. Take `CCOc1cccc(C2(N3CCN(c4ccccc4)CC3)CCC(C)CC2)c1` (stereo not given): the Potency entry was “inactive”. For `CC(C)(c1ccccc1)c1ccc(O)cc1`, the Potency result is “inactive”. Turning to `Clc1ccc(C(OCCN2CCCCC2)c2ccccc2)cc1` (stereo not given), the Potency result was “inactive”. As to `ClCc1ccccc1Cl`, the Potency result was “inactive”. As for `O=C(NC(=O)c1cc(F)c(F)cc1Cl)Nc1cc(F)ccc1N1CCC(C(=O)O)CC1`, the Potency entry was “inactive”. In the case of `O=c1ssc(Cl)c1Cl`, the Potency is 24.3 µM (active). `CCOP(=S)(OCC)SC(CCl)N1C(=O)c2ccccc2C1=O` (stereo not given): the Potency is 30.6 µM (active). For `COc1ccc(C=O)cc1O` the value was “inactive”; for `[F][Sn]([c]1ccccc1)([c]1ccccc1)[c]1ccccc1`, 0.545 µM (active). Turning to `C[C@H](N)[C@H](O)c1ccc(O)c(O)c1`, the Potency entry was “inactive”.

In the case of `O=C(CCCN1CCC2(CC1)C(=O)NCN2c1ccccc1)c1ccc(F)cc1`, the Potency entry was “inactive”.

As for `Cc1nnc(-c2ccccc2)c(=O)n1N`, the Potency result is “inactive”. As for `N#Cc1c(-c2ccc(Cl)cc2)[nH]c(C(F)(F)F)c1Br`, the figure is 9.69 µM (active); as for `COC(=O)c1ccccc1S(=O)(=O)NC(=O)Nc1nc(C)cc(C)n1`, “inactive”. As to `Clc1ccc(-c2ccccc2)cc1`, the Potency entry is “inactive”.

Turning to `CC(C)[C@H](C(=O)OC(C#N)c1cccc(Oc2ccccc2)c1)c1ccc(OC(F)F)cc1` (stereo not given in full), the Potency result is “inactive”. `CNCC(=O)c1ccc(O)c(O)c1`: the Potency result was “inactive”.

For the compound `II`, the Potency entry was “inactive”. With `CN1CCc2cc3c(cc2C1O)OCO3` (stereo not given), the Potency was 54.8 µM (active). Turning to `c1ccc2c(c1)OCC(C1=NCCN1)O2` (stereo not given), the Potency was 23.7 µM (active). Regarding `ClP(Cl)(Cl)(Cl)Cl`, the Potency result is “inactive”. For the compound `O=c1oc2ccccc2c(O)c1Cc1c(O)c2ccccc2oc1=O`, the Potency result was “inactive”.

The values are drawn from PubChem BioAssay (Tox21).
